Screening results as filed in PubChem.
This is a sample that favours compounds with a hit; in the whole collection about 32% have one here.
CYP2C19 inhib = blockers of cytochrome P450 2C19 activity – biochemical, luminescence, ADME assay, primary screen | P33261 | CYP2C19 Supersomes, luciferin-H EGE luminescence, 30 min | inhibition, % at 5 µM | 21% of 96,000 active;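 active = CYP2C19 inhibition above a set limit at 5 µM in the primary screen, cut at about 50% in these data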;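 also: plate controls were negative control wells for no effect and 2.5 mM tranylcypromine positive control for full effect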
Target sequence (P33261 whole entry, looked up): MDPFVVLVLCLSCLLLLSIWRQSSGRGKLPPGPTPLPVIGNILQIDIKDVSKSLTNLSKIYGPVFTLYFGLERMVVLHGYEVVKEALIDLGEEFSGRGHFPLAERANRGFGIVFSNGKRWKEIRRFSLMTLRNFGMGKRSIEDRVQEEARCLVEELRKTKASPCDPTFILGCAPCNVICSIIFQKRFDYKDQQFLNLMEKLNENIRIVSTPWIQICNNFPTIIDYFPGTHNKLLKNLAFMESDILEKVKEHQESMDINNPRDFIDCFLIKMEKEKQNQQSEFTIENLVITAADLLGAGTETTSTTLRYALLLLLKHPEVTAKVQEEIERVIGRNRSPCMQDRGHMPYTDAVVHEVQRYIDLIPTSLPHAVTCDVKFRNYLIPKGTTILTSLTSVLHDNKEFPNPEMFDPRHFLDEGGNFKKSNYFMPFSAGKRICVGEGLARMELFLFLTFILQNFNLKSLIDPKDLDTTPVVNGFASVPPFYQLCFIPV
CYP2C19 act = human CYP2C19 activators, primary screen, biochemical, luminescence. Cytochrome P450 2C19 (Homo sapiens), P33261. activation factor at 5 µM. AID 1025, 2008. 96,000 tested, under 10 active. recombinant CYP2C19, luciferin-H EGE luminescence; hits give high values; 0 = fully inhibited enzyme, 1 = untreated enzyme;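 active = activation factor of at least 2 at 5 µM in the primary screen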;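 also: 0 = wells with 2.5 mM tranylcypromine and 1 = vehicle-only wells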
CYP2C9 inhib = blockers of cytochrome P450 2C9 activity – biochemical, luminescence, ADME assay, primary screen; 20% of 96,000 active; AID 777, 2007; P11712; CYP2C9 Supersomes, luciferin-H conversion; inhibition, % at 5 µM;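 active = blocking of liver enzyme CYP2C9 beyond about 50% at 5 µM, limit read from the data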
CYP2C9 activ = human CYP2C9 activators, primary screen, biochemical, luminescence; Cytochrome P450 2C9 (Homo sapiens), P11712; recombinant CYP2C9, luciferin-H conversion; hits give high values; factor 1 = untreated enzyme, 0 = blocked; activation factor at 5 µM; 1.4% of 96,000 active;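 active = activation factor of 2 or more for CYP2C9 at a 5 µM dose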;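 also: 0 = sulfaphenazole-blocked wells and 1 = vehicle-only wells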
PostGolgi ctrl = growth inhibition of yeast control strain, primary screen, counter-screen for post-Golgi transport modulator project. efflux-deficient yeast background strain, growth absorbance A615, 16 h. inhibition, % at 10 µM. 5% of 98,000 active. AID 738, 2007
PostGolgi yeast = phenotypic screen on post-Golgi transport, primary screen | 0.9% of 98,000 active | inhibition, % at 10 µM | post-Golgi transport phenotypic cell assay | AID 739, 2007;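 also: yeast cells grown in 1536-well plates; yeast grown about 18 h at 30C before absorbance read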
An asterisk follows results filed as active; . = no result given. Rule as the data show it, unless noted: active = inhibition above about 30%; inactive = the rest.

SMILES | CYP2C19 inhib | CYP2C19 act | CYP2C9 inhib | CYP2C9 activ | PostGolgi ctrl | PostGolgi yeast
O=C(CN(C(=O)CNC(=O)c1cccs1)c1ccc2c(c1)OCCO2)NC1CCCC1 | 25 | 0.8 | 91* | 0.1 | 3 | -6
Cn1c(=O)[nH]c(=O)c2c1nc(NCCc1ccccc1)n2CC(O)COc1ccccc1 (configuration not stated) | 19 | 0.8 | 18 | 0.8 | 14 | 14
O=C(C1CCN(c2nnc(-n3cccc3)s2)CC1)N1CCN(c2cccc(C(F)(F)F)c2)CC1 | 52* | 0.5 | 55* | 0.5 | 0 | 1
Cc1cc(C)n2cc(CSc3ncccc3C(=O)O)nc2n1 | -17 | 1.2 | -14 | 1.1 | 6 | 12
CCN(CC)S(=O)(=O)c1ccc(NC(=O)Nc2cccc(C(F)(F)F)c2)cc1 | -2 | 1 | -4 | 1 | -7 | 6
CCOC(=O)CNC(=O)c1sc(NC(=O)c2ccccc2F)nc1C | 38 | 0.6 | 14 | 0.9 | 8 | 0
CC(C)(C)C(=O)COC(=O)CNC(=O)c1ccc(Oc2ccccc2)cc1 | 22 | 0.8 | 53* | 0.5 | 0 | 6
O=C(N/C(=N\O)c1ccccc1)Nc1ccc(Cl)cc1 | 64* | 0.4 | 56* | 0.4 | 1 | 4
O=C(CSc1ncnc2c1oc1ccccc12)Nc1cccc(C(F)(F)F)c1 | -17 | 1.2 | 4 | 1 | 9 | 1
OCCN(Cc1ccccc1)Cc1ccccc1Cl | 81* | 0.2 | 28 | 0.7 | 0 | -4
COC(=O)[C@H](C)NC(=O)NC(C)CCc1ccccc1 (some centres not stated) | 39 | 0.6 | 34 | 0.7 | 36* | 6
Cc1ccc(-c2cc(C(=O)NCc3ccccn3)c3ccccc3n2)cc1C | 33 | 0.7 | 59* | 0.4 | 8 | 7
Cc1cc(C)n2cc(CSc3nnnn3-c3ccccc3C)nc2n1 | 35 | 0.6 | -174 | 2.7* | 5 | 4
COc1ccc(Nc2ncc3c(n2)CC(c2ccccc2)CC3=O)cc1 (configuration not stated) | 22 | 0.8 | 36 | 0.6 | 18 | 17
CCOc1ccccc1-n1c(N)c(C(N)=O)sc1=S | -5 | 1 | -8 | 1.1 | 8 | 8
CC1(C)CC2CC(C)(CN2C(=O)CN2C(=O)c3ccccc3C2=O)C1 (configuration not stated) | -6 | 1.1 | -19 | 1.2 | 8 | 0
Cc1ccc(NCc2cccnc2)cc1 | 54* | 0.5 | 38 | 0.6 | 3 | -3
O=C(Nc1ccc2c(c1)CCC2)c1ccc(Br)o1 | 76* | 0.2 | -18 | 1.2 | 16 | 23
CS(=O)(=O)N1CCC(C(=O)c2cccc(Cl)c2)CC1 | 79* | 0.2 | 33 | 0.7 | 1 | 3
O=C(NCCCn1ccnc1)c1cccc(S(=O)(=O)N2CCCCCC2)c1 | 95* | 0 | 100* | 0 | 3 | 14
Cc1onc(-c2ccccc2)c1C(=O)NCc1cccnc1 | 59* | 0.4 | 25 | 0.7 | 2 | 15
COc1cc(NC(=O)c2ccco2)ccc1NC(=O)c1ccccc1Cl | 51* | 0.5 | 72* | 0.3 | 4 | -11
CCN(CC)S(=O)(=O)c1ccc(Cl)c(C(=O)NC2CCCC2)c1 | 21 | 0.8 | 12 | 0.9 | 0 | 5
CCOc1cccc(NC(=O)C2CC(=O)N(C)C2)c1 (configuration not stated) | -4 | 1 | -10 | 1.1 | 6 | -7
COC(=O)c1nc(-c2ccccc2)oc1N(C)C | 9 | 0.9 | -193 | 2.9* | 5 | 14
SMILES | CYP2C19 inhib | CYP2C19 act | CYP2C9 inhib | CYP2C9 activ | PostGolgi ctrl | PostGolgi yeast
O=C(COC(=O)c1ccco1)Nc1ccccc1 | 58* | 0.4 | 18 | 0.8 | -1 | -3
CC(C)C(NS(=O)(=O)c1ccc2c(c1)OCCO2)C(=O)NCCc1ccccn1 (configuration not stated) | 32 | 0.7 | 8 | 0.9 | 1 | 0
Nn1c(SCC(=O)Nc2ccccc2)nnc1-c1cccnc1 | 11 | 0.9 | 8 | 0.9 | 9 | 1
Cc1cc(NC(=O)c2cccc(COc3ccc(Br)cc3)c2)no1 | 14 | 0.9 | -9 | 1.1 | -4 | 12
Cc1cc(C)nc(NC(=O)COc2cc(Cl)cc(Cl)c2)n1 | -8 | 1.1 | -38 | 1.4 | 32* | 9
CCOC(=O)c1c(C)[nH]c(C(=O)OCc2c(C)noc2C)c1C | 50* | 0.5 | 80* | 0.2 | 23 | 5
CCN(CC)C(=O)c1c2c(nc3ccccc13)-c1ccccc1CC2 | 24 | 0.8 | 65* | 0.4 | 27 | -3
CCNc1nc(Oc2ccccc2)nc(OC(C)C(=O)OCC)n1 (configuration not stated) | . | . | . | . | 0 | 2
CCn1c(=O)c2cc(S(=O)(=O)NC3CCCCC3)ccc2n(CC)c1=O | 49 | 0.5 | 53* | 0.5 | 24 | -5
CCCS/C(N)=N/N=C/c1cc(C)ccc1O | 43 | 0.6 | 49 | 0.5 | 7 | -6
O=C(NC1CC2CCCC(C1)N2Cc1cccs1)N1CCOCC1 (configuration not stated) | 13 | 0.9 | -16 | 1.2 | -6 | -5
O=C(Nc1ccc2c(c1)OCCO2)C1CCN(C(=O)c2ccc(F)cc2)CC1 | 19 | 0.8 | 23 | 0.8 | 9 | 8
Cc1cccc(N2CCN(S(C)(=O)=O)CC2)c1C | 13 | 0.9 | 16 | 0.8 | -2 | 25
Cc1c(OCc2ccc(C(=O)O)o2)ccc2c3c(c(=O)oc12)CCC3 | -8 | 1.1 | 16 | 0.8 | 0 | -9
Cc1cc2nc(-c3cccnc3SCC(=O)NCc3ccco3)[nH]c2cc1C | . | . | . | . | 7 | 1
CCn1c(CSc2nc3ccccc3s2)nnc1SCC(=O)OC(C)(C)C | 18 | 0.8 | -9 | 1.1 | 12 | 11
Cc1ccc(NC(=O)CCCCCC2NC(=O)NC2C)cc1 (configuration not stated) | 61* | 0.4 | -48 | 1.5 | 2 | 3
O=C(CCC(=O)Nc1nnc(C2CCCCC2)s1)NCC1CCCO1 (configuration not stated) | -4 | 1 | 12 | 0.9 | 0 | -8
O=C(CCCOc1ccccc1)Nc1ccncc1 | 99* | 0 | 97* | 0 | -4 | -2
C=CCn1c(=O)c2c(nc(Br)n2Cc2ccccc2Cl)n(C)c1=O | 71* | 0.3 | 4 | 1 | 7 | -1
COc1ccc(S(=O)(=O)N(C)CC(=O)N2CCN(c3ccc(F)cc3)CC2)cc1OC | 11 | 0.9 | -62 | 1.6 | 3 | -7
COC(=O)Cn1c(=O)c2c(nc(Br)n2CC(=O)OC)n(C)c1=O | 0 | 1 | -6 | 1.1 | 2 | -3
